Bioassay records: PubChem BioAssay, several laboratories
IDE cell activ = activators of human insulin-degrading enzyme in cells; HEK cells, FAbeta-B cleavage, fluorescence polarization; 0% vehicle, 100% cell-free pure enzyme wells; activation, % at 5.96 µM; 340,000 tested, 0.073% active;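 active means activation above the mean of all tested compounds plus 3 SD, set per screening campaign, cut at about 17% in these data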
Target sequence (P14735 whole entry, looked up): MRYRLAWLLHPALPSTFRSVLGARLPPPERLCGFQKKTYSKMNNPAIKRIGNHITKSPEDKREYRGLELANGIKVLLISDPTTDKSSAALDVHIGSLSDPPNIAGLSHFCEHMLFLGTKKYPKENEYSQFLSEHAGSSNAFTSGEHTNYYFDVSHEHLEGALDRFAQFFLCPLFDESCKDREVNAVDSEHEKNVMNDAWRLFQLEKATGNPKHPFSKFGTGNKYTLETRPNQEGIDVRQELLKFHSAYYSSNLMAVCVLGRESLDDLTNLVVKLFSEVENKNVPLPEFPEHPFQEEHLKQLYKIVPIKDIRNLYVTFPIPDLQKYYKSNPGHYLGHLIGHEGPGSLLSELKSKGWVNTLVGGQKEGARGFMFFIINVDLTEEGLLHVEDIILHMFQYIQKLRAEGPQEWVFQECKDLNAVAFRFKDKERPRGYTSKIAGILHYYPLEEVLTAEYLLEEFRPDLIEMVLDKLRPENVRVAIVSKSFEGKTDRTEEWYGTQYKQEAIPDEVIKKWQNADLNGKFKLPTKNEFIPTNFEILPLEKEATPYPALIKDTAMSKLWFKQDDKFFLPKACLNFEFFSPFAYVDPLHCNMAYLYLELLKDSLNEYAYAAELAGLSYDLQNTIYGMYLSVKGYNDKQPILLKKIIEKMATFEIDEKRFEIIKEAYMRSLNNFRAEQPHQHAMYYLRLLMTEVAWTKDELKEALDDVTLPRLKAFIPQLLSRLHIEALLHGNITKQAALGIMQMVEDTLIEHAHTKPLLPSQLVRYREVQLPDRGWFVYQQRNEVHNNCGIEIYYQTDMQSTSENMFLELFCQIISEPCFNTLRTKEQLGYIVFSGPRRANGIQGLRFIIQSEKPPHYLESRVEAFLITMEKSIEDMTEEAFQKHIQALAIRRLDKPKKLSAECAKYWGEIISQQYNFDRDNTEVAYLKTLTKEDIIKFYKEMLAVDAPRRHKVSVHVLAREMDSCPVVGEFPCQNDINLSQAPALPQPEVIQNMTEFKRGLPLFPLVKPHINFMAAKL
M18AAP inhibitor = blocks P. falciparum M18 aspartyl aminopeptidase. recombinant PfM18AAP, H-Glu-NHMec fluorogenic cleavage. 290,000 tested, 1.2% active. inhibition, % at 7.35 µM. AID 1822;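 active means inhibition above the campaign mean inhibition over all tested compounds plus 3 SD, cut at about 28% in these data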;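 further: 0% = plate median of test compound wells and 100% = 2 mM ZnCl2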
IDE cell inh = cellular human IDE inhibition | P14735 | HEK cells, FAbetaB cleavage, fluorescence polarization | inhibition, % at 5.59 µM | 320,000 tested, 0.41% active | AID 434962;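 active means percent inhibition above the average of all tested compounds plus 3 SD, set per screening campaign, cut at about 16% in these data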;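 further: IDE supplied by intact live HEK cells; FP after avidin binding of uncleaved biotin substrate so inhibition keeps polarization high; 0% = DMSO wells and 100% = 60 µM reference IDE inhibitor Ii1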
CaV13 ICDI inh = Primary screen for inhibitors of IQ motif and Ca2+-dependent inactivation inhibitor domain binding in CACNA1D, Förster resonance energy transfer in living cells, …; HEK cells, CFP/YFP FRET ICDI-IQ, plate reader, 10 min; percent FRET-ratio fall versus neutral wells; inhibition, % at 12.3 µM; 340,000 tested, 0.098% active;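 active means mean replicate inhibition of at least 30% and at least 1% of replicates passing that level; inconclusive means only one of the two criteria is met; inactive means neither criterion is met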;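 further: 0% = median of the neutral control wells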
ALR inh = inhibitors of human sulfhydryl oxidase ALR; purified ALR, DTT oxidation, H2O2 HRP-luminol luminescence; inhibition, % (concentration not given with the values); 290,000 tested, 3.8% active; AID 485317;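 active means mean replicate inhibition above about 79%, with every replicate also reaching it, limit read from the data; inconclusive means only one of the two criteria met; inactive means mean below limit and not every replicate reaching it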
PolyA inh = inhibitors of polyadenylation in S. cerevisiae; S. cerevisiae SKY197-pL101 polyadenylation reporter, beta-gal luminescence; efflux-impaired pdr1/pdr3 knockout yeast; score 100 = 6 SD above DMSO; activity score, % at 12 µM; 300,000 tested, 0.02% active;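 active means lowest replicate activity score at least 50, where 100 means six control SD above control mean; inconclusive means lowest score under 50 but half or more replicates reach 50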;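 further: yeast exposed to compound for 9 h at 30 °C; higher score means more reporter readthrough which indicates perturbed polyadenylation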
* marks the source's active call; other numbers are inactive results; u = inconclusive; x = no result given. In the library only some 4.1% were active in any assay of this set; here they are far more common.

SMILES	IDE cell activ	M18AAP inhibitor	IDE cell inh	CaV13 ICDI inh	ALR inh	PolyA inh
CCOCCCNc1nc2c(C)cccn2c(=O)c1/C=C1\SC(=S)N(CC(C)C)C1=O	-1	-3	5	-4	-1	-27
O=C(CCS(=O)(=O)c1ccc(Br)cc1)N1CCN(c2ccccc2)CC1	-3	-8	3	-1	99*	x
COc1cccc(CNc2cccc3cccnc23)c1O	1	31*	5	-8	-13	-37
O=C(CCNS(=O)(=O)c1ccccc1)N1CCN(c2ccccc2)CC1	7	2	-1	x	96*	0
Nc1nc(N2CCOCC2)n[nH]1	3	-1	x	-5	x	x
CCc1nnc(NC(=O)C(c2ccccc2)c2ccccc2)s1	0	-2	1	-3	-3	11
CCOc1ccc(S(=O)(=O)N2CCN=C2c2ccccc2)c(C)c1C	-3	-13	-5	x	-5	1
Oc1ccc(/C=N/Nc2nc(-c3cccnc3)nc3ccccc23)c(O)c1	-7	30*	7	-4	33	1
COc1ccccc1Nc1ccc([N+](=O)[O-])cc1N	5	31*	-4	-22	x	-3
COc1ccc(/C=N/NC(=O)c2ccoc2C)cc1O	1	-14	5	-5	99*	1
O=C(CCl)NCc1c(Cl)cccc1-n1cccc1	0	2	2	-8	96*	12
O=C(CSc1ccccc1)OCC(=O)N1CCN(C(=O)c2ccco2)CC1	2	x	-3	-6	-20	x
CC1CCCCC12NC(=O)N(CC(=O)OCc1ccc(Br)cc1)C2=O (stereo unspecified)	2	x	-2	-3	8	x
Cc1ccc(Nc2nc(CSc3nnc(-c4cccs4)o3)cs2)cc1	3	1	1	1	54	-7
O=C(NCc1n[nH]c(=S)n1-c1ccc(Br)cc1)c1ccc(S(=O)(=O)N2CCCC2)cc1	4	23	-2	-3	91*	16
COc1ccc(/C=N/Nc2snc(SC)c2C#N)cc1OC	3	8	5	x	8	0
O=C(CSc1ncn[nH]1)Nc1ccc(S(=O)(=O)Nc2ncccn2)cc1	-2	30*	5	2	6	0
CCc1cccc(CC)c1-n1c(-c2cccnc2)n[nH]c1=S	0	4	5	-5	31	13
Cc1ccc2nc(-c3ccc(NC(=O)CN4CCN(C(=O)c5ccco5)CC4)cc3)sc2c1	-8	1	18*	-8	-4	-1
Nc1ccc(OCc2ccccc2)cc1	2	-5	2	-4	97*	12
CCCN1CCc2nc(SCC(=O)Nc3ccc(C)c(Cl)c3)[nH]c(=O)c2C1	-4	26	0	-7	98*	-11
CC(C)c1ccc(N(CC(=O)NCC2CCCO2)C(=O)Cn2nnc(-c3cccs3)n2)cc1 (stereo unspecified)	-5	-5	12	-5	-9	11
COC(=O)CNc1nc(-c2ccccc2F)nc2ccccc12	0	0	3	x	11	-25
COc1cc(OC)c(C(=O)OCC(=O)NCCC2=CCCCC2)cc1OC	7	x	-2	-4	x	11
CSc1ccc(-c2nc(CSCC(=O)NCCCN3CCOCC3)c(C)o2)cc1	2	-1	4	-5	x	13
SMILES	IDE cell activ	M18AAP inhibitor	IDE cell inh	CaV13 ICDI inh	ALR inh	PolyA inh
COc1ccc2c(c1)c1nnc(SC)nc1n2C	7	-1	4	-6	-5	96*
Cc1nc(SCc2ccc(C(=O)O)cc2)nc2c1CCCC2	8	5	2	-6	96*	5
CN(C)c1ccc(/C=N/n2c(-c3cccnc3)n[nH]c2=S)cc1	4	20	-10	-5	98*	11
NS(=O)(=O)c1ccc(N2C(=O)C3CC=CCC3C2=O)cc1 (stereo unspecified)	4	7	-2	-5	3	4
O=C(c1ccc(Br)c(S(=O)(=O)N2CCOCC2)c1)N1CCN(C/C=C/c2ccccc2)CC1	-1	x	x	-2	x	x
Cc1ccccc1OCCCN1CCC(C(O)(c2ccccc2)c2ccccc2)CC1	x	x	x	-12	x	x
COCC(=O)Nc1nc(-c2ccc(-c3ccccc3)cc2)cs1	2	-4	3	-7	-3	-6
O=C(CN1C(=O)CCC1=O)NNc1ccc2ccccc2c1	2	-7	-1	8	98*	-42
Cc1oc(-c2ccc(Cl)cc2)nc1CS(=O)CC(=O)NC1CC1 (stereo unspecified)	8	-4	6	-4	99*	4
COc1ccc(/C=C(\C#N)C(=O)N2CCOCC2)cc1Br	1	-4	1	-7	x	5
Brc1ccc2nc(-c3ccc(CN4CCC(c5nc6ccccc6[nH]5)CC4)cc3)c(-c3ccccc3)nc2c1	x	x	x	-13	x	x
Cc1cccc(Nc2ncnc3nc[nH]c23)c1	10	16	-3	-5	95*	16
Cc1ccc(S(=O)(=O)Nc2nc(C)cc(NCCN)n2)cc1	7	4	-1	-7	-3	16
C=CCC1(CC=C)CCCN1C(=O)C1CCC(=O)N(Cc2ccc(Cl)cc2)C1 (stereo unspecified)	x	x	x	-5	x	x
O=C(NC1CCCC1)c1cc2nc(-c3ccco3)cc(C(F)(F)F)n2n1	0	-4	0	-4	88*	0
O=C(CCCOc1ccccc1)Nc1cccc(S(=O)(=O)N2CCOCC2)c1	-6	x	2	-5	-7	x
O=C(CSc1nnc(CNC(=O)c2c(F)cccc2Cl)o1)Nc1ccc2c(c1)OCCO2	2	-3	4	x	99*	0
Cc1ccc2[nH]c3c(N4CCc5ccccc5C4)ncnc3c2c1	-17	3	62*	-3	11	-29
O=C(CSc1nnc2n1CCCN2)c1ccc([N+](=O)[O-])cc1	8	6	-5	-2	97*	16
CCC(C)(C)C1CCC(=NNc2nc3ccccc3[nH]2)CC1 (stereo unspecified)	0	22	3	-1	1	-8
CC1(C)C2CCC(CN=C(N)CSS(=O)(=O)O)C1C2 (stereo unspecified)	x	x	x	-6	x	x
Oc1[nH]c2ccccc2c1N=NC(=S)N1CCOCC1	-6	7	1	x	90*	3
Cc1ccc(S(=O)(=O)Oc2ccc(/C=C3\C(=N)N4N=C(S(C)(=O)=O)SC4=NC3=O)cc2)cc1	1	-10	-1	-17	92*	-14
